TDP1 cell noCPT: qHTS for Inhibitors of human tyrosyl-DNA phosphodiesterase 1 (TDP1): qHTS in cells in absence of CPT | Potency, µM (highest dose often 46.2 µM), inactives show at the highest dose activity change, negative = growth inhibition, hits mostly inhibitors | 420,000 compounds, 15% hits | DT40 Tdp1-/- hTDP1 cells, no CPT, ATP luminescence, 48 h; further: potency means the concentration at half of the fitted maximal effect; nearly all actives have a fitted effect of over 55% in size
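Growth kinetics read by CellTiter-Glo luminescence after ≥48 hr at 37 °C. Cells: DT40 Tdp1-/- stably carrying human TDP1, 400 per well, compound exposure in the absence of CPT (DMSO vehicle).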
HT1080 IDH1KD tx: toxicity to HT-1080 IDH1 knockdown cells (counter line); Potency, µM (series often up to 46.1 µM), for the others: top-dose activity, negative = toxicity, most hits filed as cytotoxic; AID 686971; HT-1080 IDH1 knockdown viability, ATP luminescence, 48 h; 360,000 compounds, 2% hits;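 further: potency means the concentration at half of the fitted maximal effect; 0% = DMSO wells and -100% = cell-free medium wells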
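% activity derives from luminescence (CellTiter-Glo), normalised to DMSO and no-cell wells. HT-1080-IDH1KD cells, 750/well, had 48 h compound exposure at 37 °C.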
IL-1B inflam inh: blocks inflammasome-driven IL-1 beta release | THP-1 LPS/ATP IL-1B secretion, AlphaLISA, 16 h; stronger effect = lower value | activity change, % at 57.5 µM | 360,000 compounds, 4.7% hits; in the data active means activity change below about -50%; inconclusive means mostly about -30% to -49%
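THP-1 cells pretreated 1 hr with compounds (up to 57.5 uM final), then stimulated with LPS (250 ng/mL final) plus ATP (1.25 mM final); secreted IL-1B measured by AlphaLISA after 16 hr, decreased signal indicating inhibition.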
DT40 TDP1 CPT: growth inhibition of DT40 Tdp1-/-;hTDP1 cells with camptothecin (screen for TDP1 inhibitors); Potency, µM (titrated, usually from 46.2 µM), inactives show top-dose activity change, negative = growth inhibition, actives largely listed as inhibitors; 420,000 compounds, 12% hits; chicken DT40 Tdp1-/-;hTDP1 cells + 20 nM CPT, ATP luminescence, 48 h; further: potency means the concentration at half of the fitted maximal effect; nearly all actives have a fitted effect of over 55% in size
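Cell growth measured by CellTiter-Glo luminescence after a minimum 48 h, 37 C compound exposure with 20 nM CPT in Tdp1-knockout DT40 cells stably expressing hTDP1, seeded 400/well; qHTS titration format.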
ELG1 DNA repair: inhibitors of ELG1-dependent DNA repair in HEK293T cells. HEK293T ELG1-luciferase reporter, luminescence, 16 h; DNA damage induced by 5-fluorouridine. Potency, µM (doses to about 46.1 µM), for inactives: top-dose activity change, negative = inhibition, most hits filed as inhibitors. 330,000 compounds, 2.3% hits; further: potency means the concentration at half of the fitted maximal effect; nearly all actives have a fitted effect of over 55% in size
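Step one: seed 2,000 cells per well. Step two: pin-transfer compound or DMSO alongside 5-fluorouridine. Step three: incubate 16 hr, 37 °C, 5% CO2. Step four: add ONE-Glo, wait 30 min, read luminescence.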
HT1080NT lethal: kills 2HG-producing HT-1080-NT fibrosarcoma cells | HT-1080-NT fibrosarcoma viability, CellTiter-Glo ATP luminescence, 48 h | 360,000 compounds, 1.6% hits | AID 686970 | Potency, µM (highest dose often 46.1 µM), for inactives: top-dose activity, negative = less viability, actives largely listed as cytotoxic;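 further: NT is the 2HG producing partner of a matched IDH1 knockdown line; potency means the concentration at half of the fitted maximal effect; 0% = DMSO-treated cells and -100% = media-only wells without cells; nearly all actives have a fitted effect of over 55% in size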
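Luminescent CellTiter-Glo readout after 48 hours of compound exposure at 37 degrees C defined viability of HT-1080-NT cells. Activity was normalized to DMSO wells and cell-free media wells; concentration-response curves were fitted and assigned curve classes.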
Active calls of the source: *; [ ] = another dose, or the depositor's remark. The list is not random: actives were taken first. Their share in the collection is about 19%. Unless noted, the call rests on the fitted dose curve; in most records, active means well fitted curve in the direction sought with a large enough effect; inconclusive means small, poorly fitted or top-dose-only effect, or another doubt; inactive means no such curve, though single readings can be large; an effect the other way counts as inactive or inconclusive. Unless noted, on the % scale 0 is the no-effect control and ±100 the full control effect.

CCC(=O)Nc1cccc(C2=NOC3(C2)C[C@@H](C(N)=O)N(C(=O)c2ccccc2C(=O)c2ccccc2)C3)c1 (stereo partly specified) was read as TDP1 cell noCPT 13%, HT1080 IDH1KD tx 1%, IL-1B inflam inh 0, DT40 TDP1 CPT 1%, ELG1 DNA repair 0% and HT1080NT lethal 5%.
For CC1CCCN(C(=O)Cn2nnc(-c3ccc(F)cc3)n2)C1 (stereo unspecified) the results were TDP1 cell noCPT -20%, HT1080 IDH1KD tx -4%, IL-1B inflam inh -10, DT40 TDP1 CPT -25%, ELG1 DNA repair 15% and HT1080NT lethal 0%.
`Cc1ccc(-n2c(COCC(=O)O)nc3cccnc32)cc1` gave TDP1 cell noCPT 3% and DT40 TDP1 CPT 2%.
`Cn1c(O)c(C2=c3ccccc3=NC2=O)[nH]c1=S` gave TDP1 cell noCPT -23%, HT1080 IDH1KD tx -9%, IL-1B inflam inh 10, DT40 TDP1 CPT -20%, ELG1 DNA repair 2% and HT1080NT lethal -9%.
Screening CC(C)(O)c1ccc2c(c1)CCC1C(C)(C(=O)O)CCCC21C (stereo unspecified) returned TDP1 cell noCPT -13%, HT1080 IDH1KD tx 5%, IL-1B inflam inh 12, DT40 TDP1 CPT -9%, ELG1 DNA repair -11% and HT1080NT lethal 2%.
For COc1cc2c(cc1OC)CN(CC(=O)Nc1cccc([N+](=O)[O-])c1)CC2 the results were TDP1 cell noCPT 16µM*, HT1080 IDH1KD tx -10%, IL-1B inflam inh -19, DT40 TDP1 CPT inconclusive, ELG1 DNA repair inconclusive and HT1080NT lethal -9%.
Screening CC1=C(CC/C(C)=N/NC(N)=S)C(C)(C)CCC1 returned TDP1 cell noCPT 3.2µM*, HT1080 IDH1KD tx 8.9µM*, IL-1B inflam inh -3, DT40 TDP1 CPT 4µM*, ELG1 DNA repair inconclusive and HT1080NT lethal 6.3µM*.
Screening CC(=O)N1CCC(C(=O)N2CCN(S(=O)(=O)c3ccc(F)cc3)CC2)CC1 returned TDP1 cell noCPT 18µM*, HT1080 IDH1KD tx -12%, IL-1B inflam inh inactive, DT40 TDP1 CPT 0%, ELG1 DNA repair 7% and HT1080NT lethal -2%.
Screening S=c1[nH]c(-c2ccccc2)cn1/N=C/c1cccs1 returned TDP1 cell noCPT 8.2µM*, HT1080 IDH1KD tx -3%, IL-1B inflam inh 31, DT40 TDP1 CPT -97%, ELG1 DNA repair inconclusive and HT1080NT lethal 7%.
`CC1(Oc2ccc(F)cc2)CCN(Cc2ccccc2OC(F)F)C1` (stereo unspecified) gave TDP1 cell noCPT -22%, HT1080 IDH1KD tx -3%, IL-1B inflam inh 0, DT40 TDP1 CPT -18% and HT1080NT lethal 14%.
`Cc1ccc(C)c(-n2c3nc(=O)[nH]c(=O)c-3cc3cc([N+](=O)[O-])ccc32)c1` gave TDP1 cell noCPT 0.82µM*, HT1080 IDH1KD tx 5.2µM*, IL-1B inflam inh -99*, DT40 TDP1 CPT 1.2µM*, ELG1 DNA repair -14% and HT1080NT lethal 6.5µM*.
Screening Cc1ccc(C)c(CC(=O)N2CCCC(c3cc(C(=O)Nc4ccccc4Cl)no3)C2)c1 (stereo unspecified) returned TDP1 cell noCPT inconclusive, HT1080 IDH1KD tx -20%, IL-1B inflam inh 0, DT40 TDP1 CPT inconclusive and HT1080NT lethal -19%.
For COc1ccc2ccccc2c1CNC(C)c1ccccc1 (stereo unspecified) the results were TDP1 cell noCPT 10µM*, HT1080 IDH1KD tx inconclusive, IL-1B inflam inh -55*, DT40 TDP1 CPT 7.3µM*, ELG1 DNA repair 0% and HT1080NT lethal -27%.
Screening COc1ccc(CCNC(=O)COC(=O)c2cc(OC)c(OC)cc2OC)cc1OC returned TDP1 cell noCPT -22%, HT1080 IDH1KD tx -3%, IL-1B inflam inh 22, DT40 TDP1 CPT -1%, ELG1 DNA repair -12% and HT1080NT lethal -2%.
`COc1ccc(-c2cc3nc(C)c(CCC(=O)NCc4ccccc4Cl)c(C)n3n2)c(OC)c1` gave TDP1 cell noCPT 13µM* and DT40 TDP1 CPT 18µM*.
`Oc1ccc(CN2CCCCC2)c2cccnc12` gave TDP1 cell noCPT 5.2µM*, HT1080 IDH1KD tx 1.4µM*, IL-1B inflam inh 101, DT40 TDP1 CPT 5.2µM*, ELG1 DNA repair inconclusive and HT1080NT lethal 3.2µM*.
`Cc1cccc(Sc2c(C=O)c3ccccc3n2C)c1` gave TDP1 cell noCPT -13%, HT1080 IDH1KD tx inconclusive, IL-1B inflam inh -14, DT40 TDP1 CPT 6%, ELG1 DNA repair -27% and HT1080NT lethal inconclusive.
Screening O=C(CCN(NC(=O)c1ccccc1)C1=NS(=O)(=O)c2ccccc21)NC1CCCCC1 returned TDP1 cell noCPT -4%, HT1080 IDH1KD tx 11%, IL-1B inflam inh 0, DT40 TDP1 CPT -3%, ELG1 DNA repair 20% and HT1080NT lethal 10%.
COc1ccc(C(=O)C2CCCN(C(=O)c3cccnc3SC)C2)c(C)c1 (stereo unspecified) was read as TDP1 cell noCPT inconclusive, HT1080 IDH1KD tx -22%, IL-1B inflam inh -70*, DT40 TDP1 CPT inconclusive, ELG1 DNA repair inconclusive and HT1080NT lethal -10%.
CCN(CC(=O)Nc1c(F)cccc1F)C(=O)CCCN1C(=O)c2cccc3cccc(c23)C1=O was read as TDP1 cell noCPT inconclusive, HT1080 IDH1KD tx 0%, IL-1B inflam inh -51*, DT40 TDP1 CPT inconclusive and HT1080NT lethal 1%.
C=CCN=C(NC#N)SCc1ccccc1 was read as TDP1 cell noCPT -3%, HT1080 IDH1KD tx -1%, IL-1B inflam inh -14, DT40 TDP1 CPT 1%, ELG1 DNA repair -9% and HT1080NT lethal -3%.
`CC1(c2ccc([N+](=O)[O-])cc2)NC(=O)N(CC(=O)Nc2ccc(N3CCCCC3)cc2)C1=O` (stereo unspecified) gave TDP1 cell noCPT 18µM*, HT1080 IDH1KD tx -11%, IL-1B inflam inh -2, DT40 TDP1 CPT inconclusive, ELG1 DNA repair 20% and HT1080NT lethal -15%.
COC(=O)c1ccc(OCC2c3cc(OC)c(OC)cc3CCN2C(=O)Cc2ccc(OC)cc2)cc1 (stereo unspecified) was read as TDP1 cell noCPT 21µM* and DT40 TDP1 CPT inconclusive.
For CC(C)c1c(C(=O)NCc2ccncc2)cnn1-c1nccc(-c2cccs2)n1 the results were TDP1 cell noCPT -19% and DT40 TDP1 CPT -12%[9.04 µM].
